VACV mCherry inh – qHTS for Stage-Specific Inhibitors of Vaccinia Orthopoxvirus: mCherry Reporter Primary qHTS; Vaccinia virus mCherry reporter infection, fluorescence; Potency, µM (series often up to 36.5 µM), for inactives: at the top dose activity change, negative = inhibition, hits mostly inhibitors; actives 0.63% (n = 310,000); calls by dose curve; tested in A549 cells; further: nearly all actives have a fitted effect of over 35% in size
VACV Venus inh – qHTS for Stage-Specific Inhibitors of Vaccinia Orthopoxvirus: Venus Reporter Primary qHTS. Vaccinia virus Venus reporter expression, fluorescence. Potency, µM (top dose mostly 36.5 µM), for inactives: at the highest dose activity change, negative = inhibition, most hits filed as inhibitors. actives 0.46% (n = 330,000); calls by dose curve; tested in A549 cells; further: nearly all actives have a fitted effect of over 30% in size
MARV entry inh – qHTS for inhibitors of binding or entry into cells for Marburg Virus; actives 1.8% (n = 300,000); Potency, µM (top dose mostly 37.8 µM), for the others: top-dose activity change, negative = inhibition, actives largely listed as inhibitors; Marburg virus pseudotyped entry inhibition, cell reporter; calls by dose curve; tested in HEK293 cells
LASV entry inh – qHTS for Inhibitors of binding or entry into cells for Lassa Virus; Lassa virus pseudotype entry inhibition, cell reporter; Potency, µM (doses to about 37.9 µM), inactives show at the top dose activity change, negative = inhibition, most hits filed as inhibitors; actives 1.2% (n = 300,000); AID 540256, 2011; calls by dose curve; tested in HEK293 cells; further: nearly all actives have a fitted effect of over 50% in size
Active calls of the source: *; i = inactive; u = inconclusive; x = no result shown; [ ] = dose if it differs, or a comment. Compounds with a hit are over-represented: about 2.5% of the library has one in this group of screens. On the % scale 0 is the no-effect control and ±100 the full control effect; potency means the concentration at half of the fitted maximal effect.

SMILES | VACV mCherry inh | VACV Venus inh | MARV entry inh | LASV entry inh
C=CCN1c2ccccc2[C@]23C[C@@H](C(=O)OC)N(C(=O)Nc4ccc(C(F)(F)F)cc4)C2=NC(C(=O)OC)=C(C(=O)OC)[C@H]13 | x | x | 17%[14.2 µM] | x
Oc1cc2c(cc1O)[C@H]1c3ccccc3CN[C@@H]1CC2 | i | -7% | x | x
COc1ccc(-n2c(SCc3nc(-c4ccc(Cl)cc4)no3)nnc2-c2ccncc2)cc1 | -1% | 0% | -13%[46.1 µM] | -15%[46.1 µM]
O=C(NCCN1CCOCC1)c1ccc(Cl)c(Cl)c1 | i | -4% | 30%[46.1 µM] | -8%[46.1 µM]
c1cncc(OC2CCN(Cc3ccc4c(c3)CN(Cc3ccc5c(c3)CCO5)CCO4)CC2)c1 | -19% | -4% | x | x
CC(C)=CCCC1(C)C=Cc2c(O)c3c(c(CC=C(C)C)c2O1)OC12C(=CCCC1C(C)(C)O[C@@]2(C/C=C(\C)C(=O)O)C(=O)O)C3=O (stereo partly drawn) | i | -22% | x | x
Cc1ccnc(N2C(=O)c3ccccc3C2=O)c1 | -14% | -10% | u | u
O=C(O)CSc1cc(NS(=O)(=O)c2ccc(Cl)cc2)c2ccccc2c1O | 14µM* | u | u | u
COC(=O)[C@](O)(c1ccc(NC(=O)c2ccco2)c(OC)c1)C(F)(F)F | x | x | 6%[46.1 µM] | x
CCCCC(CC)C(=O)Nc1ncc([N+](=O)[O-])s1 (stereo not drawn) | 10µM* | u | u | u
CCOC(=O)c1c(CSC(=N)N)n(-c2ccc(Br)cc2)c2cc(Br)c(OC(C)=O)cc12 | -19% | -14% | 13µM* | u
COCc1c(C(=O)NC2CCCC2)cnn1-c1nccc(-c2ccco2)n1 | -14% | -9% | x | x
CC(=O)Nc1ccc(NC(=O)C(C)OC(=O)/C=C/c2cn(-c3ccccc3)nc2-c2cccnc2)cc1 (stereo not drawn) | 13µM* | u | u | u
CCOC(=O)C1=C(c2ccccc2)NC(=S)NC1c1ccc(Cl)c([N+](=O)[O-])c1 (stereo not drawn) | x | x | -32% | -18%
O=C(C[n+]1cccc2cccc(O)c21)c1ccc(F)cc1 | -12% | -6% | x | x
NC(=O)c1nsc(C(=O)N(c2ccccc2)C(C(=O)NCc2ccc(F)cc2)c2ccc(O)cc2)c1N (stereo not drawn) | -16% | 2% | u | 2.2µM*
Cc1cnc(SCc2ccccn2)nc1C1CCCN(C(=O)c2coc3c2C(=O)CCC3)C1 (stereo not drawn) | -24% | -20% | x | x
O=C(c1c[nH]cc1-c1ccccc1)c1cccc2ccccc12 | x | x | 12µM* | -16%
COc1ccc(Cl)cc1NC(=O)CNc1ccccc1CN(C)C1CCCCC1 | -21% | -14% | 2.5µM* | u
Cc1ccc(S(=O)(=O)c2nc(S(C)(=O)=O)sc2N(C)Cc2ccccc2)cc1 | -17% | -11% | -2%[46.1 µM] | u
O=C(COc1ccccc1C(=O)Nc1ccccc1)Nc1ccccc1Cl | -17% | -22% | x | x
CCCc1c(-c2ccc(O)cc2)nn(-c2ccc(O)cc2)c1-c1ccc(O)cc1 | i | -14% | u | 0.29µM*
CC#CC[N+](C)(C)CCCCCCCCCC | i | -9% | u | u
COc1ccc(-c2nnc(SCc3ccccc3F)o2)cc1OC | x | -26% | -18% | 0%
CC(C)COc1nc2ccccc2nc1[C@H](C#N)C(=O)NC1CCCCC1 | x | x | -1% | x
SMILES | VACV mCherry inh | VACV Venus inh | MARV entry inh | LASV entry inh
COc1ccccc1NS(=O)(=O)c1cc(C)ccc1C | i | -21% | 10µM* | 0%
NC1=NC(=Nc2ccc(Br)cc2)c2ccccc21 | u | u | 7.1µM* | u
COc1ccc(C(c2c(NC(=O)c3ccccc3)sc(C)c2C)N2CCN(CCO)CC2)cc1 (stereo not drawn) | -4% | 5% | u | u
CCCC(=O)NC(c1ccco1)c1cc([N+](=O)[O-])c2cccnc2c1O (stereo not drawn) | -11% | -5% | u | u
COc1ccc2c(c1)OC(C)CN(CCNC(=O)C1CCOC1)C2 (stereo not drawn) | -4% | 7% | x | x
CC(C)c1ccc2c(c1)CC[C@H]1[C@](C)(CN)CCC[C@]21C | u | -30% | x | x
CC(C)c1ccc2c(c1)CCC1C(C)(CN)CCCC21C (stereo not drawn) | u | u | 10µM* | u
CN1CCN(C(=O)c2cnn3c(C(F)(F)F)cc(-c4cccs4)nc23)CC1 | -7% | 2% | 5% | 7%
c1ccc(-c2ccccc2OCCCCN2CCCCC2)cc1 | u | -27% | 7.1µM* | u
COC1CCC(C2CC(=O)C3=C(CCCC3)O2)CC1 (stereo not drawn) | x | x | 44% | x
CN(Cc1cnc2nc(N)nc(N)c2n1)c1ccc(C(=O)N[C@H](CCC(=O)O)C(=O)O)cc1 | x | x | 0.04µM* | x
CC(=NNC(=O)c1ccncc1)c1ccccc1O | 1.1µM* | u | 3.2µM* | u
CCOC(=O)/C(C#N)=C1/C=C(C)NC(c2ccccc2O)=N1 | u | 10µM* | u | u
Cc1cc(SCC(=O)N/N=C/c2ccc(O)c(O)c2O)c(C)cc1Br | 13µM* | u | 1% | u
Oc1ccc2c3c1O[C@H]1c4[nH]c5c(c4C[C@@]4(O)[C@@H](C2)N(CC2CC2)CC[C@]314)C[C@]1(O)[C@H]2Cc3ccc(O)c4c3[C@@]1(CCN2CC1CC1)[C@@H]5O4 | x | x | -28% | x
COc1ccc(NS(=O)(=O)c2ccc3nc(COc4cccc5ccccc45)[nH]c3c2)cc1 | -26% | u | 15µM* | u
CCNC(=S)Nc1cccc(S(=O)(=O)Nc2ccccc2OC)c1 | -20% | -21% | 0%[46.1 µM] | -38%[46.1 µM]
O=C(CN(Cc1ccccc1)S(=O)(=O)c1ccccc1)N/N=C/c1ccc2c(c1)OCO2 | -11% | -26% | u | 7.3µM*
CC(=O)OC1(C)CC(C)C(=O)C(C(O)CC2CC(=O)NC(=O)C2)C1 (stereo not drawn) | u | 0.1µM* | x | x
Cc1nc(S[C@@H]2C=CS(=O)(=O)C2)n[nH]1 | x | x | 0% | x
COc1cc(C2c3cc4c(cc3C(O)C3COC(=O)C23)OCO4)cc(OC)c1O (stereo not drawn) | 14µM* | u | x | x
COc1cccc(Cn2c(OC[C@H]3CCCO3)nc3c2c(=O)n(C)c(=O)n3C)c1 | x | x | 16% | x
COc1ccc(NC(=O)c2cc(-c3ccccc3Cl)on2)cc1OC | -16% | 52% | 0%[46.1 µM] | 5%[46.1 µM]
O=C(NCC1(N2CCOCC2)CCCCCC1)c1cnn(-c2nccc(-c3ccco3)n2)c1C1CC1 | -8% | -2% | x | x
O=c1cnnc(N/N=C/c2ccccn2)[nH]1 | 2.2µM* | -20% | x | x
Cc1cccc(C(=O)N2CCCC(Nc3ccc(F)c(F)c3)C2)n1 (stereo not drawn) | -11% | 0% | 9% | 0%
Cc1occc1C(=O)N/N=C/c1c(O)ccc2ccccc12 | 1.8µM* | u | 3.5µM* | u
Cc1ccc(NC(=O)CSc2nnc(-c3ccco3)c(-c3ccco3)n2)cc1 | u | u | -16% | 2.8µM*
